This is a sample that favours compounds with a hit; in the whole collection about 11% have one here.
BAZ2B inh = inhibitors of human BAZ2B bromodomain | AlphaScreen BAZ2B-H3K14Ac peptide displacement | Potency, µM (top dose mostly 114 µM), for inactives: top-dose activity change, negative = inhibition, most hits filed as inhibitors | hit rate 4.4% among 360,000; note: % is set by controls: 0 for no effect and ±100 for the full control effect; nearly all actives have a fitted effect of over 60% in size
Target sequence (Q9UIF8 whole entry, looked up): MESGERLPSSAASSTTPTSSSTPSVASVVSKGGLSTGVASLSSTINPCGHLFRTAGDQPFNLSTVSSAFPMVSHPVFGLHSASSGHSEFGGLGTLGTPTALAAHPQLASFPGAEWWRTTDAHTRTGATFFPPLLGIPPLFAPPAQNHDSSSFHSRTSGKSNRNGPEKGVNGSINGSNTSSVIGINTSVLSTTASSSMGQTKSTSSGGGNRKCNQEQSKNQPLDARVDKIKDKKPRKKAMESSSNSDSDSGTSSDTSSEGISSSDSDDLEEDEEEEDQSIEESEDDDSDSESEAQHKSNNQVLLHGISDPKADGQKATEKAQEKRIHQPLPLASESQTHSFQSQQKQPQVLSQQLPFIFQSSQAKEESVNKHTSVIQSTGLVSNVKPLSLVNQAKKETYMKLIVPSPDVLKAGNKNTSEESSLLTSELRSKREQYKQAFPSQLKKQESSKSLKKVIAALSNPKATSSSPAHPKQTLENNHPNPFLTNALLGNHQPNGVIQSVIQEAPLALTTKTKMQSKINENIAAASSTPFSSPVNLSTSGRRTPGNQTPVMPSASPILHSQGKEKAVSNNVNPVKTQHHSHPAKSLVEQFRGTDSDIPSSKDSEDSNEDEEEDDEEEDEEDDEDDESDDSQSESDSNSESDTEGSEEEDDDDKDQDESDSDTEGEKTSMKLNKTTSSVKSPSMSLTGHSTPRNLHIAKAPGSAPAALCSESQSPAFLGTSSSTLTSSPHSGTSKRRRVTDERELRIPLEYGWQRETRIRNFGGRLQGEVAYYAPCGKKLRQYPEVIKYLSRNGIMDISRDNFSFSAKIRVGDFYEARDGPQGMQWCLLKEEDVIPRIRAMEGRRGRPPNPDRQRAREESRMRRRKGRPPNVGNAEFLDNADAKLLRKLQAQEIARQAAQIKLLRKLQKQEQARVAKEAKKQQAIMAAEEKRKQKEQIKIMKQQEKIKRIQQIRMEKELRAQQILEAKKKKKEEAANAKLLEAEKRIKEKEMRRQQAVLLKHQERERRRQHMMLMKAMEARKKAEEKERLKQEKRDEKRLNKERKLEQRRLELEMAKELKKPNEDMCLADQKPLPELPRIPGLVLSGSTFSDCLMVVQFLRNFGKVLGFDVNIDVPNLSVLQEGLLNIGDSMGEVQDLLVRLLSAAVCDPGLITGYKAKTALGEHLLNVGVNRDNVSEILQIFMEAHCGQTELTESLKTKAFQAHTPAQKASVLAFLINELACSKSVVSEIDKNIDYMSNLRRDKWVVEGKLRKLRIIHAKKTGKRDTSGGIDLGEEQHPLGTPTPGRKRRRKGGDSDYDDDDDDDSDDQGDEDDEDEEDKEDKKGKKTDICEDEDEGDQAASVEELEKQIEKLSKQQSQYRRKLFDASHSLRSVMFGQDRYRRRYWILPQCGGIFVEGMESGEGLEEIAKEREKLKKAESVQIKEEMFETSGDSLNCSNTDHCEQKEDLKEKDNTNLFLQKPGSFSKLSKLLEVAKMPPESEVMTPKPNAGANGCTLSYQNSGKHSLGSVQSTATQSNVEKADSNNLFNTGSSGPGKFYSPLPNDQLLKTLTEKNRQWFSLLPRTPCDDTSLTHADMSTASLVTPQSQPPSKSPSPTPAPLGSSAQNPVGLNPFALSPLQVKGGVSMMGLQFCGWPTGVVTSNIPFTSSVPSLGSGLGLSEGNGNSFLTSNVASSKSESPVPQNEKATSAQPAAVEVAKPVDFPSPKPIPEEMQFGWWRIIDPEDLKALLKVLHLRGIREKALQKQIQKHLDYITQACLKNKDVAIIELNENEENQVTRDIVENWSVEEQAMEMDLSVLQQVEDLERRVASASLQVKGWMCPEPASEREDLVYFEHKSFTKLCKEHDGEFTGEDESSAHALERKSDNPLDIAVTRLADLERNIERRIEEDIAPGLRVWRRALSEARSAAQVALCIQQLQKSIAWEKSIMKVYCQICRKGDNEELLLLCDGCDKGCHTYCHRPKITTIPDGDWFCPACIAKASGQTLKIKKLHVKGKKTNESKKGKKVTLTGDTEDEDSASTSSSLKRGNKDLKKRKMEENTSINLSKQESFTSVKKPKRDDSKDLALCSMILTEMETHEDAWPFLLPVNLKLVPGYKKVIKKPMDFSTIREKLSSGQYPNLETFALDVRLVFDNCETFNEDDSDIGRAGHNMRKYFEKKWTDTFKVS
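Complex of BAZ2B and biotin-H3K14Ac (50 nM apiece) forms over 30 min at RT, then faces library compounds up to 110 uM for another 30 min; AlphaScreen beads added, 20 min dark incubation, luminescence read.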
L3MBTL1 block = inhibitors of human L3MBTL1; hit rate 0.66% among 230,000; Potency, µM (doses to about 57.1 µM), inactives show at the highest dose activity, negative = inhibition, most hits filed as inhibitors; AlphaScreen L3MBTL1–H3K9me1 peptide binding; Q9Y468; note: % is set by controls: 0 for no effect and ±100 for the full control effect; nearly all actives have a fitted effect of over 60% in size
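First, the protein-peptide complex forms for 30 min at room temperature (L3MBTL1 50 nM, biotinylated H3K9me1 peptide 75 nM). Next, compounds are pin-transferred and incubated 30 min. Finally, AlphaScreen beads are added and read after 30 min.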
G9a inh = G9a (human) methyltransferase inhibition | Q96KQ7 | G9a H3K9 monomethylation, AlphaScreen, 2 h | Potency, µM (doses to about 102 µM), inactives show at the top dose activity, negative = inhibition, most hits filed as inhibitors | hit rate 8.8% among 350,000 | AID 504332; note: % is set by controls: 0 for no effect and ±100 for the full control effect; nearly all actives have a fitted effect of over 75% in size
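Compounds were preincubated with 20 nM G9a for 15 min, after which biotinylated H3K9 peptide (500 nM) and SAM (20 uM) started a 2 h room-temperature reaction. Monomethylated product was quantified by antibody-based AlphaScreen chemiluminescence.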
JMJD2A Tudor = JMJD2A Tudor domain (human) inhibition | hit rate 4.4% among 390,000 | Potency, µM (doses to about 114 µM), for the others: at the highest dose activity change, negative = inhibition, actives largely listed as inhibitors | O75164 | AlphaScreen JMJD2A-Tudor / H3K4me3 peptide binding; note: % is set by controls: 0 for no effect and ±100 for the full control effect; nearly all actives have a fitted effect of over 50% in size
HP1b binding inh = blocks HP1-beta chromodomain binding to methylated histone tails; AlphaScreen HP1-beta / biotin-H3K9me3 peptide binding; Potency, µM (series often up to 114 µM), for inactives: at the highest dose activity change, negative = inhibition, hits mostly inhibitors; hit rate 0.56% among 390,000; AID 540317; note: nearly all actives have a fitted effect of over 70% in size
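AlphaScreen: HP1-beta (50 nM) preformed 30 min with biotin-H3(1-18)K9me3 peptide (50 nM) in PBS pH 7.4, 0.01% Tween-20. Compound added for 30 min at RT, then streptavidin donor/nickel chelate acceptor beads (10 ug/mL) for 30 min.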
The depositor's hits bear a star; ? = inconclusive; · = no result shown; [ ] = another dose, or the depositor's remark. Calls come from the whole dose curve; as a rule, active = well fitted inhibition curve with a large enough effect; inconclusive = small, poorly fitted or top-dose-only effect; inactive = no such curve, though single readings can be large or run the other way. Potency is the fitted concentration of half-maximal effect.

SMILES	BAZ2B inh	L3MBTL1 block	G9a inh	JMJD2A Tudor	HP1b binding inh
CC1=CC(C)C2(COC(c3ccc[n+](C)c3)OC2)C(C)C1 (centres undefined)	-36.0%	57.0%	?	22.4µM*	-5.2%
O=C(Nc1nnc(-c2ccccc2Cl)o1)c1ccco1	79.4µM*	2.1%	?	79.4µM*	12.5%
CCOc1ccc(C(=O)Nc2cccc(-c3nc4cccnc4s3)c2C)cc1OCC	-13.3%	·	?	-17.9%	32.6%
CCOC(=O)CCN(c1ccccc1)S(=O)(=O)c1cc(-c2cc(C)no2)ccc1C	11.2%	·	5.6%[59 µM]	6.5%	35.9%
Cc1cccc(C)c1NC(=O)c1sc(-n2nc(C)c(Cc3ccccc3)c2C)nc1C	-10.1%	·	-1.7%[59 µM]	-3.0%	45.0%
Clc1ccc(Cl)c(-c2nc(-c3ccncc3)no2)c1	-2.1%	-20.8%	26.8%	-6.8%	25.7%
COc1cccc(CN2CC(C(=O)NCc3cccc(N4CCCC4)c3)CCC2=O)c1 (centres undefined)	?	·	79.4µM*	-35.3%	15.7%
COCCn1c(C)cc(C2=NNC(=NC(C)(C)C)SC2)c1C	-32.6%	-9.2%	?	?	-9.3%
Cc1cc(N2CCN(C)CC2)nc2ccc(NC(=O)c3ccc(Br)o3)cc12	-13.4%	-5.2%	-26.0%[12.7 µM]	-15.3%	10.1%
CC[C@H](C)[C@@H]1NC(=O)c2cc([N+](=O)[O-])cc(F)c2OCC[C@@H](C(N)=O)NC(=O)[C@H](CCCCN)NC1=O	-11.3%	6.7%	?	-24.3%	7.0%
Nc1nc(-c2ccco2)c(-c2ccco2)s1	44.7µM*	?	?	?	?
CCOC(=O)c1ccc(NC(=O)c2cc(=O)c3cc(CC)ccc3o2)cc1	-3.0%	·	2.0%[59 µM]	-33.3%	28.2%
O=S(=O)(NCC1CCCN(Cc2ccccc2O)C1)c1cccc2cccnc12 (centres undefined)	-17.3%	·	70.8µM*	-12.4%	41.1%
CCN(CC)CCNC(=S)Nc1ccc2nc(N3CCN(C)CC3)cc(C)c2c1	0.6%	·	44.7µM*	-22.0%	51.8%
O=Nc1c(-c2c(O)[nH]c3ccccc23)[nH]c2ccccc12	·	·	8.91µM*	·	·
CCN(CC)C(=O)CSc1nc(-c2cccs2)cc(-c2cccs2)c1C#N	-7.2%	10.6%	3.98µM*	0.8%[57.1 µM]	-30.0%
O=C(CN1CCN(c2ccccn2)CC1)N(c1ccccc1)c1ccc2ccccc2c1	?	?	50.1µM*	-19.1%[11.4 µM]	-36.0%
Cc1nc2ccccn2c1-c1ccnc(=S)[nH]1	-30.1%	4.0%	10µM*	-24.1%	40.1%
CC(C)CC(=O)Nc1nc2c(s1)CC(C(C)(C)C)CC2 (centres undefined)	-14.4%	·	-21.3%[59 µM]	-3.3%	21.3%
CCOc1ccc2c(c1)nc(SCC(=O)c1cccs1)n2C	-7.6%	0.6%	25.1µM*	39.8µM*	10.4%
O=C(Nc1ccccc1Cl)c1ccc(F)c(S(=O)(=O)NCc2ccc(Cl)c(Cl)c2)c1	10.0%	·	3.2%[59 µM]	-7.6%	28.4%
CCC(C)NC(=O)CCn1c(-c2ccc(F)cc2)cc(C(C)=O)c1C (centres undefined)	?	-4.2%	-10.9%	-27.6%	11.1%
Cc1ccc(CCNC(=O)C2CCC(=O)N(Cc3ccccc3F)C2)o1 (centres undefined)	-24.4%	·	79.4µM*	?	24.9%
CCCCc1cc(=O)oc2cc(OC(C)C(=O)NCC3CCC(C(=O)O)CC3)c(Cl)cc12 (centres undefined)	-4.6%[57.1 µM]	-5.2%	·	-9.5%	67.3%
CC(C)(Sc1ccc(CCN(CCCCC2CCCCC2)C(=O)NC2CCCCC2)cc1)C(=O)O	79.4µM*	-0.2%	79.4µM*	79.4µM*	13.6%
SMILES	BAZ2B inh	L3MBTL1 block	G9a inh	JMJD2A Tudor	HP1b binding inh
Cc1cc(C)cc(NC(=O)C2CCC(CNS(=O)(=O)c3ccc4c(c3)C(C)(C)C(=O)N4C)CC2)c1 (centres undefined)	-18.6%	·	-37.4%[59 µM]	-21.2%	32.7%
O=C1c2ccccc2[C@@H]2CC(O)C(O)CCN12 (some centres undefined)	·	-5.2%	·	-1.4%	38.3%
O=C(NC(=S)NNC(=O)c1ccc(Cl)cc1Cl)c1cccnc1	5.0%	12.1%	2.24µM*	44.7µM*	-13.3%
O=C(CCN1CCN(c2ccccc2)CC1)N/N=C/c1ccc(O)c(O)c1O	8.91µM*	5.62µM*	8.91µM*	39.8µM*	28.2µM*
Cc1ccc(OCc2n[nH]c(=S)n2Cc2ccccc2)cc1	-19.9%	-2.4%	?	-27.8%	19.5%
CNS(=O)(=O)c1ccc2c3c(cccc13)C(=O)N2	0.1%	0.2%	·	0.0%	39.9%
O=C(Nc1nc2ccc(S(=O)(=O)N3CCCC3)cc2s1)c1ccccn1	?	·	12.6µM*	?	11.0%
Cc1cc(C)c(S(=O)(=O)/N=C2/C=C(Sc3ncn[nH]3)C(=O)c3ccccc32)cc1C	44.7µM*	?	1.41µM*	?	?
Cc1ccccc1NS(=O)(=O)c1ccc(Br)s1	6.4%	·	-43.6%[59 µM]	-5.5%	52.6%
OCCNc1nc(Nc2cccc(O)c2)nc2ccccc12	-32.8%	·	70.8µM*	-20.7%	12.7%
COc1ccc(Br)cc1C1NC(c2ccc3c(c2)OCO3)=CC(c2cc(Cl)ccc2O)N1 (centres undefined)	·	·	·	89.1µM*	-8.7%
Cc1ccc(NC(=S)Nc2cccc(-c3n[nH]c(=S)o3)c2)cc1	?	-3.3%	50.1µM*	-27.7%	-19.1%
O=C(O/N=C\c1ccc(N2CCCCC2)c([N+](=O)[O-])c1)c1cccc(Cl)c1	?	-2.7%	28.2µM*	?	?
O=C(C1CCC1)N1CCc2cc(S(=O)(=O)NCc3ccc(F)cc3)ccc21	·	·	9.9%[59 µM]	-16.3%	6.2%
CN1CCN(c2ccc(S(=O)(=O)N3CCCCC3)cc2NC(=O)COc2ccc(F)cc2)CC1	?	9.8%	28.2µM*	?	-12.6%
O=C(O)CNS(=O)(=O)c1ccc2c3c(cccc13)C(=O)N2	42.5%	-85.2%	·	28.2µM*	4.3%
COc1ccccc1CCNC(=O)C(=O)NCC(c1ccco1)S(=O)(=O)c1ccc(F)cc1 (centres undefined)	0.3%	·	4.4%[59 µM]	2.6%	23.3%
Nc1nnnn1CC(=O)N/N=C/c1cc([N+](=O)[O-])ccc1O	19.3%	0.159µM*	24.2%	20µM*	29.8%
COc1cc(C(=O)Nc2nnc(SCC(=O)NCC3CCCO3)s2)cc(OC)c1OC (centres undefined)	?	·	70.8µM*	-8.3%	42.0%
c1coc(-c2nc(-c3ccco3)c(-c3ccco3)nc2-c2ccco2)c1	28.2µM*	10µM*	11.2µM*	7.94µM*	?
CN(CC(=O)Nc1cccc(F)c1)C(=O)CN1C(=O)C2CCCCC2C1=O (centres undefined)	3.6%	-2.3%	-11.4%[59 µM]	0.7%	36.8%
CC(=O)NC(=S)Nc1ccc(N2CCOCC2)c(S(=O)(=O)Nc2cc(Cl)ccc2Cl)c1	·	-15.4%	?	-23.8%	23.1%
Cc1ccc(CNC(=O)c2nnc(Cc3cccc(F)c3)o2)cc1	104.4%	·	74.4%[59 µM]	85.9%	81.6%
